# Test results as given in ChEMBL document CHEMBL3988442, “University of Dundee, Small-Polar-MMV Screening Library” (2021).
# The whole screen tested about 48,000 compounds, of which about 13,000 (27%) showed an effect of 50% or more. The list shows a part of the results.
# Test system: Wolbachia pipientis
# Experiment: Anti-Wolbachia Cell-Based Screen
# Format: functional
# Parameters: scale not given: in the data most compounds retested in dose-response had high values
# Conditions: 5 µM
row,Compound,Percent Effect [%]
1,CC[C@@]1(O)CCN(C(=O)c2ccoc2)C[C@H]1O,-13.59
2,O=C(Nc1cnccn1)[C@H]1CO[C@H]2CCN(c3ncc(F)cn3)C[C@H]2C1.O=C(O)C(F)(F)F,104.1
3,c1ccc2c(Cc3nnc([C@H]4CCN(C5CCOCC5)C4)o3)c[nH]c2c1,1.602
4,COc1cccc(S(=O)(=O)Cc2noc(CC(C)C)n2)c1,-0.9778
5,CCc1nc(CN(C)C2CCN(CCn3cc(C#N)cn3)C2)no1 (stereo not given),10.97
6,C[S+]([O-])CCNCc1ccc(OCc2cscn2)cc1 (stereo not given),1.801
7,Cc1occc1C(=O)N1CCCn2cnc(CN3CCCC3=O)c2C1,99.06
8,O=C(NCCCNc1ccccc1)c1scnc1Cl,2.651
9,O=C(CCCc1cn[nH]c1)N1C[C@@H](CN2CCCCCC2)[C@@H](CO)C1,0.3132
10,COc1cc(C(=O)Nc2nc(C)no2)ccc1C,-1.332
11,COc1ccc(CCC(C)Nc2cccc(SC)c2)cc1 (stereo not given),100.8
12,CC(C)n1cnc2c1C(C(=O)N1CCOCC1)N(CC1CC1)CC2.O=C(O)C(F)(F)F (stereo not given),-10.07
13,CCOc1cc(C(=O)N(C)C)ccc1NC(=O)c1ccsc1,-5.987
14,Cc1ccccc1-c1cc(NC(=O)Cn2ccccc2=O)n(C)n1,-15.16
15,CCC(C)NC(=O)Nc1ccc(CN2CCOC2=O)cc1 (stereo not given),17.46
16,CCc1nc2n(n1)CC(NCc1cnn(Cc3ccccc3)c1)CC2 (stereo not given),87.86
17,CC(NC(=O)c1ccoc1)C(=O)N(C)Cc1cccc(C(F)(F)F)c1 (stereo not given),12.38
18,Cc1nc(C)n(CC2CN(Cc3ccncc3)Cc3nccn3C2)n1.O=C(O)C(F)(F)F.O=C(O)C(F)(F)F (stereo not given),-4.303
19,O=C(O)C(F)(F)F.O=C(c1ccoc1)N1CCOC2(COCCN(CC3CC3)C2)C1 (stereo not given),89.02
20,CCCN(Cc1cccc(OCCO)c1)Cc1ccccc1OC,8.157
21,COc1cccc(NC(=O)N2CC[C@@H]3CN(C)S(=O)(=O)[C@@H]3CC2)c1,108.6
22,O=C(CCc1c[nH]cn1)N1CC[C@@H](c2ccc3ccccc3c2)[C@H](O)C1,-1.023

row,Compound,Percent Effect [%]
1,O=S(=O)(C1CC1)N1CCOC2(CCCN(c3cccc(F)c3)C2)C1 (stereo not given),7.053
2,Cc1cc2nc(CO[C@H]3CN(C4CCCCC4)C[C@H]3F)[nH]c2cc1C,9.281
3,CC(C)C1CN(C(=O)c2cc(F)cc3[nH]cnc23)CCS1 (stereo not given),102.4
4,Cc1ccsc1CN1C[C@@H]2COC[C@]2(CNC(=O)c2ccco2)C1.O=C(O)C(F)(F)F,-18.71
5,COc1nn(C)c2c1CCCN(S(=O)(=O)c1cccc(F)c1)C2,-2.811
6,Cc1nc(CN2CCC2(CCCc2ccccn2)C(=O)N(C)C)co1 (stereo not given),74.52
7,CC(C)N1CCc2[nH]nc(C(=O)N3CCCC3C)c2C1 (stereo not given),-13.09
8,Cn1cccc1C(=O)NCc1cn2c(n1)CN(c1ncccn1)CC2,-46.58
9,O=C(O)[C@@H]1CN(Cc2ccc(-c3cc[nH]n3)s2)C[C@H]1C1CC1,7.901
10,COc1ccc2nc3n(c2c1)[C@@H](CNC(=O)c1cncnc1)COC3,-25.15
11,Cc1cc(C(F)(F)F)nc(C2COCCN2S(C)(=O)=O)n1 (stereo not given),108.9
12,CCc1ccc2nc(NCCCN(CCO)CCO)cc(C)c2c1,14.19
13,CCC(=O)c1ccc(OCC(=O)NCC2CCCO2)cc1 (stereo not given),8.672
14,CN(C)c1cc(CNC(=O)Nc2nncs2)ccn1,51.52
15,CCc1nc(N)sc1C(=O)N1CCCC(COc2cccc(C)c2)C1 (stereo not given),-15.03
16,COc1ccccc1C(=O)N1CC(=O)N(CC(C)C)CC(O)C1 (stereo not given),116.8
17,CC(C)c1nc(C(=O)N2CCOCC2CC(=O)c2ccco2)cs1 (stereo not given),84.12
18,Cn1cnnc1CN1CCC2(CCC(=O)N(Cc3ccccn3)C2)CC1,-8.652
19,CCS(=O)(=O)c1ccc(N2CCC(N)CC2)cc1,-6.106
20,Cc1cc(N2CCOC(CN)C2)nc(-c2ccccc2)n1 (stereo not given),6.388
21,COc1ccc(F)cc1CN1CCN(Cc2nccn2C)C(C)C1 (stereo not given),-0.7274
22,N#Cc1cccnc1N1CCC2(CCCN(C3CCOCC3)C2=O)C1 (stereo not given),-10.29

row,Compound,Percent Effect [%]
1,COC(=O)c1cccc(NC(=O)CN2CCN(S(C)(=O)=O)CC2)c1,0.7545
2,CC(Cn1ccnc1)NC(=O)NCCN1CCc2ccccc2C1 (stereo not given),3.376
3,Cc1nnc(CN(C)Cc2nc3c(s2)CCCC3)o1,-39.73
4,CC(SCc1ccc(Br)c2cccnc12)C(N)=O (stereo not given),-7.187
5,Cc1nc(NC(=O)N(C)Cc2ccsc2)nn1C,1.412
6,CN1CCC/C1=N\S(=O)(=O)c1ccc(NC(=O)c2ccc(Cl)cc2)cc1,101.2
7,CCNC(=O)N1C[C@@H](NC(C)=O)[C@H](c2ccc(C)o2)C1,-5.007
8,O=C(Cn1cnc2cc3c(cc21)OCCCO3)NC1CCCCC1,96.56
9,NC(=O)c1csc(C(=O)N2CCCC(n3ccnc3)C2)c1 (stereo not given),4.502
10,Cc1ccoc1C(=O)N1CC[C@H]2[C@H](C[C@@H](CN3CCCC3)N2C)C1.O=C(O)C(F)(F)F.O=C(O)C(F)(F)F,96.15
11,CC(C)c1nc(CNC2CCCN(c3cccnn3)C2)no1 (stereo not given),9.914
12,O=C(CN1CCCC1Cn1cncn1)NCCOc1ccc(F)cc1 (stereo not given),135.9
13,CCOCC(=O)N1Cc2cnc(-c3ccccc3)nc2C1,12.32
14,CCOCc1nc2c(c(N(C)Cc3snnc3C)n1)CCNCC2,2.794
15,Cc1cnn(C2CCCN(C(=O)Cc3ccc(-n4cccn4)cc3)C2)c1 (stereo not given),-1.818
16,CCc1nnc2n1CCN(C(=O)COCCc1ccccc1)C2,-3.602
17,Cc1cnn(-c2cncc(C(N)=O)c2)c1,-7.115
18,CC(=O)NCc1ccc(C(=O)N2CCCC2c2c(C)nn(C)c2C)o1 (stereo not given),97.07
19,CN1CCC(NC(=O)Nc2ccc(F)c(-n3cccc3)c2)C1=O (stereo not given),0.2161
20,Cc1nccc(CNC(=O)N2CCN(Cc3ccccc3)C[C@H]2C)n1,-2.521
21,Cc1cc(C)c2c(c1)C(NC(=O)CSCc1ccncc1)CCO2 (stereo not given),0.01106
